# Experimental data taken from PubChem BioAssay (NCI).
# The panel holds about 83,000 compounds, 20% with a hit somewhere; the sample as a whole holds those more often.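 Note: values are percent growth. 100 is the growth of untreated cells, values between 100 and 0 indicate rising inhibition; between -100 and 0 indicates cell death.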 Unmarked numbers belong to inactive results. Activity calls are given as the source filed them. Rule for the calls: active = growth percent below 10; inactive = the rest.
# Tested on: HL-60(TB) leukemia
# Experiment: NCI-60 one-dose screen, 48 h (100 = growth as untreated, 0 = no growth, -100 = all killed)
# Details: 10 µM unless noted
row,SMILES,growth
1,COc1ccc2c(c1OC)CO[C@@H]2[C@H]1c2c(cc3c(c2OC)OCO3)CCN1S(=O)(=O)c1cn(C)cn1,-0.0238% (active)
2,O=C(c1ccc(Cl)cc1)c1ccccc1Cl,96.4%
3,Cc1nc(/N=C(\N)NC(=O)Nc2ccccc2Cl)sc1C,3.77% (active)
4,O=C(CCc1nc(-c2cccc(Cl)c2)no1)Nc1ccccn1,102%
5,CNC(=O)c1cn2c3c(c(N4CCN(C)CC4)c(F)cc3c1=O)OC[C@@H]2C,99.3%
6,CCc1ccc2c(c1)N(CCO)C1=C(C(=O)OC1)C2c1cccc(Br)c1 (centres undefined),-9.76% (active)
7,Cc1cccc2c(=O)c3c(sc12)c(NCCCNCCO)nc1ccccc13,14.6%
8,Nc1c(C(=O)Nc2c(Cl)cccc2Cl)sc2nc3c(cc12)CCCC3,35%
9,CC[C@@H](C(=O)[C@@H](C)[C@@H](O)[C@H](C)[C@@H]1O[C@@H]([C@@H](CC)C(=O)ONC(=O)c2ccccc2O)CC[C@@H]1C)C1O[C@]2(C=CC(=O)[C@]3(CC[C@@](C)([C@H]4CC[C@](O)(CC)[C@H](C)O4)O3)O2)[C@H](C)C[C@@H]1C (some centres undefined),-45.7% (active)
10,c1ccc2[nH]c(-c3ccc(Nc4nc(N5CCCC5)nc5[nH]ncc45)cc3)nc2c1,-32.8% (active)
11,COc1ccc(NC(=O)c2sc3c(=O)[nH]c(C(F)(F)F)nc3c2C)cc1,106%
12,CCOC(=O)c1nc2c3ccccc3ccn2c1C(=O)OC,94.9%
13,Cc1cccc(-[n+]2noc(N)n2)c1,30.8%
14,CCCCCCCCCNCCCCCCCCC,28.6%
15,Cc1ccc(-c2csc(NC(=O)c3ccccc3CN3C(=O)c4ccccc4C3=O)n2)cc1,95.3%
16,CCN1CCN(c2nc(NNC(=O)c3ccc(OC)cc3)nc(N3CCN(C(c4ccccc4)c4ccccc4)CC3)n2)CC1,18.7%
17,CCOC(=O)CN(c1sc(C)c(C)c1C(=O)OCC)S(=O)(=O)c1ccc(C)cc1,94.2%
18,O=C1CCCCN1CCCCC#Cc1ccccc1C#Cc1ccc([N+](=O)[O-])cc1,-25.7% (active)
19,CN1CCN(c2ccc(-c3cc4c(Nc5ccc(F)c(Cl)c5)ncnn4c3)cn2)CC1,72.8%
20,COc1cc2c(cc1OC)C(C)N(S(N)(=O)=O)CC2 (centres undefined),72.2%

row,SMILES,growth
1,O=C(CCl)Oc1ccc([N+](=O)[O-])cc1,107%
2,COc1ccc(C(=O)Cn2c(C(=O)c3ccc(OC)cc3)nc3ccccc32)cc1,-50.7% (active)
3,CCN(CC)CCSC(=O)C(O)(c1ccccc1)C1CCCC1 (centres undefined),94%
4,CC12CCCC(CC(=O)c3[nH]c4ccccc4c31)C2 (centres undefined),-0.598% (active)
5,Brc1ccc(/C=C(/C2=NCCN2)n2ccc3ccccc32)cc1,26.2%
6,Cc1cc(N(CCCNc2ccnc3cc(Cl)ccc23)Cc2ccccn2)nc(N2CCOCC2)n1,102%
7,Cc1ccc(CNc2c3ccccc3nc3cc(NC(=O)CCN4CCCC4)ccc23)cc1,-64.3% (active)
8,COc1cccc(NC(=O)c2sc3nc(C)c(C(=O)c4ccccc4)cc3c2N)c1,93.5%
9,COc1cc(/C=C/c2c(C(C)=O)c(C)nc3ccccc23)cc(OC)c1OC,0.0645% (active)
10,O=C1NC(=O)/C(=C\c2ccncc2)N1,119%
11,O=c1c2cc(Cl)ccc2oc2ccc(OCCCCCN3CCCCC3)cc12,38.5%
12,Cc1nc2cccc(NCc3ccc(C(=O)NO)cc3)c2c(=O)n1-c1ccccc1,27.2%
13,CCN(CC)c1ccc(CNc2cc(C)nc3ccccc23)cc1,81.1%
14,Cc1nonc1-c1ccc2c(c1)OCO2,86.9%
15,Cc1[nH]c(-c2nc3ccccc3[nH]2)c(C)c1C(=O)N1CCOCC1,111%
16,COc1ccc(-c2csc(NC(=O)CSc3nc(C)cc(=O)[nH]3)n2)cc1,106%
17,C[C@]12CCc3c(ccc4cc(O)ccc34)[C@@H]1CC[C@H]2O,86.7%
18,O=C(c1nc2ccccc2[nH]1)C1C(c2ccc(Cl)cc2)C2CC3CCCC[C@H]3N2[C@@]12C(=O)Nc1cc(Cl)ccc12 (some centres undefined),23.8%
19,CCOC(=O)c1cc(C(=O)c2ccc(Br)cc2)n2ccc(/C=C/c3cc[n+](CC(=O)c4ccc(OC)cc4)cc3)cc12,58.1%
